Molecules are shown by their SMILES.

The nature of this assay: probe aCHRDL2 binding to arrayed compounds – biochemical, biotinylated probe, 635/667 nm fluorescence, primary screen (AID 1100). Conditions: small-molecule microarray, higher = more signal.
In the case of `COCCOC(=O)N1C(=O)[C@@]2(c3cc(C#CC4=CCCCC4)ccc31)[C@H](C(N)=O)[C@H]1C(=O)O[C@H](c3ccccc3)[C@H](c3ccccc3)N1[C@@H]2c1ccccc1OCCO`, the composite z-score worked out at 0.367.

Regarding `O=C1NC(=O)C2C1C=CC(C(O)c1ccco1)N2Nc1ccccn1` (stereo unspecified), the composite z-score is 0.0668.

On to `CCCCN1CC=CC23O[C@@H]4/C=C\CCC(C)OC(=O)C4[C@H]2C(=O)N(C(CO)C(C)C)[C@@H]3C1=O` (stereo partly specified), for which the composite z-score was -0.176.

`CC=CC(O)C1C=CC2C(=O)N(c3ccccc3)C(=O)C2N1Nc1ccccc1F` (stereo unspecified) gave a composite z-score of 0.76.

`COc1ccccc1CN1C(=O)c2ccccc2[C@](Cc2ccccc2I)(C(=O)NCC(F)(F)F)[C@@H]1c1ccc(CO)cc1` came in with a composite z-score of 0.854.

Regarding `O=C1NC(=O)C2C1C=CC(C(O)c1c(F)cccc1Cl)N2Nc1ccc(Cl)cc1Cl` (stereo unspecified), the composite z-score is 1.41.

As for `COC(=O)[C@@]1(Cc2ccccc2)[C@H]2c3cc(C(=O)N(C)C)n(CCc4ccc(O)c(OC)c4)c3C[C@H]2CN1C(=O)c1ccccc1`, the composite z-score amounted to 0.379.

Consider `CCCNC(=O)[C@@H]1c2ccccc2C(=O)N(C(C)C)[C@H]1c1ccc(CO)cc1`, for which the composite z-score came out at 0.933.

Compound `[N-]=[N+]=Nc1ccccc1[C@H]1OC(c2ccc(OCCCO)cc2)=N[C@@]1(Cc1ccccc1)C(=O)N1CCCCC1` showed a composite z-score of 1.13.

For the compound `C=CCC(OC(C)=O)[C@@H]1[C@@H](N(Cc2cccc3ccccc23)C(=O)Cc2ccc(F)cc2)c2cc(OCCCO)ccc2N1C(=O)c1ccc2ccccc2n1` (stereo partly specified), the composite z-score came out at 0.429.

In turn, `C[N+](C)(C)CCCC[C@@H]1NC(=O)[C@H]2C[C@@H](C(=O)NCCCCCCN)[C@@H](c3ccc(O)cc3)N2C1=O` displayed a composite z-score of 0.659.

The values are drawn from PubChem BioAssay.
